Shown are actives, neighbours in structure and some others; about 1.3% of the full set was active somewhere.
BJeLR lethal – MLPCN primary cell-based screen for lethality selective to Ras in HRASV12 cells; BJeLR (HRASV12) viability, CellTiter-Glo ATP luminescence, 48 h; inhibition, % (concentration not given with the values); 300,000 tested, 0.17% active; AID 1554, 2009; in the data active = inhibition above about 50%; inconclusive = no clear call, values can overlap the other calls
FadD28 binding – inhibitors of FadD28 bisubstrate probe binding, primary screen, biochemical, fluorescence polarization, single point; Mycobacterium tuberculosis FadD28 fatty-acid-AMP ligase; inhibition, % at 12.5 µM; 360,000 tested, 0.22% active; AID 588549, 2011; in the data active = inhibition above about 8.5%, passing the limit was not always enough; inconclusive = no clear call, values can overlap the other calls
Rv3671c inh – Rv3671c serine protease inhibitors, primary screen, biochemical, fluorescence polarization, M. tuberculosis H37Rv | 320,000 tested, 0.048% active | inhibition, % at 5.96 µM | P9WHR9 | AID 2606, 2010; in the data active = inhibition above about 38%;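 note: extracellular domain of Rv3671c used as enzyme; 0% = enzyme with DMSO and 100% = no enzyme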
PrP UTR inh – inhibition of PrP 5' UTR reporter expression. cell-based PrP 5' UTR mRNA reporter, plate reader. inhibition, % (no concentration beside the values). 340,000 tested, 0.35% active; in the data active = inhibition above about 52%; note: 0 = median of the neutral control wells
Mtb UGM inh – M. tuberculosis UGM enzyme inhibitors, primary screen, biochemical, fluorescence polarization, single point; purified UGM, fluorescence polarization probe displacement; inhibition, % at 10 µM; 320,000 tested, 0.06% active; AID 504406, 2011; in the data active = inhibition above about 10%, passing the limit was not always enough; inconclusive = no clear call, values can overlap the other calls
RecA intein inh – Mtb RecA intein splicing inhibitors, primary screen, biochemical, fluorescence, HTS; 290,000 tested, 0.75% active; cell-free RecA intein splicing; Protein RecA (Mycobacterium tuberculosis (strain ATCC 25618 / H37Rv)), P9WHJ3; inhibition, % (test concentration not listed); AID 2221, 2009; in the data active = inhibition above about 30%; inconclusive = no clear call, values can overlap the other calls;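 note: 0% = vehicle wells and 100% = reference inhibitor control wells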
Target sequence (P9WHJ3 whole entry, looked up): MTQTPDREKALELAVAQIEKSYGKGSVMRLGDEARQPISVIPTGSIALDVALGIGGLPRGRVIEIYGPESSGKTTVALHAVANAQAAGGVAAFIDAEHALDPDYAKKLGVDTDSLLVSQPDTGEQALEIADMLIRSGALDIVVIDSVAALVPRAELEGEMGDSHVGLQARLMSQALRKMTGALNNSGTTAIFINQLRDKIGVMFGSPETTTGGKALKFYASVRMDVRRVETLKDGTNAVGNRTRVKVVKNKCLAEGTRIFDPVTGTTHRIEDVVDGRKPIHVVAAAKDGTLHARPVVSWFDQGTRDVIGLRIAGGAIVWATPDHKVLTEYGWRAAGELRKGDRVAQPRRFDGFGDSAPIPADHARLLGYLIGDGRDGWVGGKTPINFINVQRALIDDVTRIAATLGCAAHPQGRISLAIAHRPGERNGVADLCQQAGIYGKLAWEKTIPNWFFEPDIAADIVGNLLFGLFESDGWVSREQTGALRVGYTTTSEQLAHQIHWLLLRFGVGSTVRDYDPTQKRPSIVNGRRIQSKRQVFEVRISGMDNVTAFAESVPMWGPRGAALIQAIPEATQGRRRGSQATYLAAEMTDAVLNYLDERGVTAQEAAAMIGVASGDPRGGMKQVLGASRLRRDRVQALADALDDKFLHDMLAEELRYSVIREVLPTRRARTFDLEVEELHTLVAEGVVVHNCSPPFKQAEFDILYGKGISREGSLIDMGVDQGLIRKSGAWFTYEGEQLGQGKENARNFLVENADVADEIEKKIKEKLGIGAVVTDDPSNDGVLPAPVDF
Numbers without * were called inactive; ? = inconclusive; nt = no result given.

SMILES | BJeLR lethal | FadD28 binding | Rv3671c inh | PrP UTR inh | Mtb UGM inh | RecA intein inh
Cc1cc(C)n(C2CC(=O)N(c3ccccc3)C2=O)n1 (configuration not stated) | -5 | 1 | 3 | -16 | 1 | 4
COc1ccc(C2C(C#N)=C(N)Oc3cc(C)n(CCN4CCOCC4)c(=O)c32)cc1OC (configuration not stated) | 2 | -1 | -6 | -10 | -1 | -1
COc1ccc(C2=CC3=C(Br)C(=O)C(C)(OC(=O)C4CCCC4)C(=O)C3=CO2)cc1 (configuration not stated) | 1 | 11* | -2 | -20 | -3 | 5
CC1(C(=O)N2CCCCC2)CCN1C(=O)c1ccccc1CCc1ccccc1 (configuration not stated) | nt | -3 | nt | nt | nt | nt
Cc1nnc(N/N=C/c2cccc(OCc3ccc(Cl)c(Cl)c3)c2)n1N | 0 | -9 | -68 | -11 | -1 | 74*
CCCCCCCCCCCCCCCCn1cc[n+](CC(C)=O)c1 | nt | 36* | nt | -3 | nt | nt
CCc1ccc(/C=C2/SC(=S)N(CCC(=O)Nc3cccnc3)C2=O)cc1 | 102* | 0 | 1 | -12 | 4 | -2
O=C(N/N=C/c1cccs1)c1cc(-c2ccncc2)nc2ccccc12 | 56* | -5 | -22 | -1 | 0 | 7
Cc1ccc([C@H]2C[C@@H](n3cc(-c4ccc(F)cc4)nn3)[C@H](O)CN2C(=O)C2CCCCC2)cc1 | nt | -1 | nt | nt | nt | nt
COc1ccc(-c2cc3nc(C)cc(-c4ccc(OC)cc4)n3n2)cc1 | 1 | 0 | -7 | -18 | 1 | -2
COc1cccc(NC(=O)CN(C)C(=O)c2cc3c(s2)CCCC3)c1 | nt | 1 | -5 | -14 | -1 | nt
COC(=O)Nc1nn(-c2ccc(OC)cc2)c(=O)c(C#N)c1C | 19 | 0 | 2 | -9 | -1 | 40*
O=C1CCN(N=Nc2cccc(Cl)c2)N1 | 4 | nt | -2 | nt | 2 | 40*
c1ccc2[nH]c3cc4ncnc4cc3nc2c1 | -1 | 0 | -11 | -46 | 9 | 60*
Cc1ccc(NC(=S)/C(=C(\[O-])c2ccc(F)cc2)[n+]2ccccc2)cc1 | 6 | -6 | 0 | -22 | 1 | 30*
CCOc1ccc(NC(=O)C2C(C(=O)O)C3(Cl)C(Cl)=C(Cl)C2(Cl)C3(Cl)Cl)cc1 (configuration not stated) | -1 | 21* | -1 | -27 | 2 | 13
Nc1ccn([C@@H]2O[C@H](C(=O)N3CCSC3)[C@@H](O)[C@H]2O)c(=O)n1 | nt | -4 | nt | nt | nt | nt
CC(C)C(=O)Nc1ccc(C(=O)NCc2cccnc2)cc1 | 78* | 1 | 1 | -8 | 2 | -1
N#C/C(=C\c1c[nH]c2ccccc12)C(N)=O | 0 | -3 | -4 | -24 | -2 | 4
O=C(N/N=C/c1ccc([N+](=O)[O-])o1)c1cc2ccccc2o1 | 68* | -1 | 13 | 2 | -1 | 4
COc1cc(NC(=O)CN2C(=O)NC(CC(C)C)C2=O)cc(OC)c1OC (configuration not stated) | nt | -1 | 4 | -10 | 1 | nt
CCOc1ccc(/C=C2\SC(=S)N(CCCC(=O)NCCCN3CCOCC3)C2=O)cc1 | -14 | 0 | -7 | 81* | 0 | nt
O=C(O)C1Nc2c(Cl)cc(Cl)cc2C2C=CCC12 (configuration not stated) | -2 | 14* | 3 | -42 | 0 | 6
CC1(C)CC(=O)C2=C(C1)c1c(ccc3ccccc13)NC2c1cc([N+](=O)[O-])cc([N+](=O)[O-])c1O (configuration not stated) | -7 | 32* | 10 | -23 | 2 | 11
COc1ccc2[nH]c(=O)c(CN(C3CCCCC3)C(c3nnnn3Cc3ccco3)C(C)C)cc2c1 (configuration not stated) | 2 | 0 | -7 | -15 | -1 | 33*
SMILES | BJeLR lethal | FadD28 binding | Rv3671c inh | PrP UTR inh | Mtb UGM inh | RecA intein inh
O=C(NCc1ccccn1)c1ccc(Cn2c(=S)[nH]c3ccccc3c2=O)cc1 | 5 | 2 | -8 | -7 | 0 | 0
COc1cc(/C=N/NC(=O)CN(Cc2ccccc2)S(=O)(=O)c2ccc3c(c2)OCCO3)ccc1O | 13 | 22* | 7 | -33 | -1 | 3
O=c1oc2c(O)c(O)cc3c(=O)oc4c(O)c(O)cc1c4c23 | nt | 14* | 1 | -12 | 0 | nt
O=C(COC(=O)/C=C/c1cccc(F)c1)NCc1ccc2c(c1)OCO2 | nt | -2 | nt | nt | nt | nt
N#Cc1ccc(COc2cccc3cccnc23)cc1 | 10 | -2 | 4 | 2 | 4 | nt
Cc1nc2nc(C)n(CCN3CCOCC3)c(=O)c2c(-c2cccc([N+](=O)[O-])c2)c1C(=O)CCCCCCCCCCN1CCC(c2ccccc2)(c2ccccc2)CC1 | nt | -14 | nt | -12 | nt | nt
O=C(N/N=C/c1cc2c3c(c1O)CCCN3CCC2)c1ccccc1O | 53* | 1 | nt | 33 | nt | 5
COc1ccc(-c2cc(N)n(S(=O)(=O)c3c(F)c(F)c(F)c(F)c3F)n2)cc1OC | -15 | -6 | -26 | -18 | -1 | 97*
Cc1ccc(S(=O)(=O)N2CCCC(C(=O)NCCc3ccc(Cl)cc3)C2)cc1 (configuration not stated) | nt | -1 | nt | nt | nt | nt
CC(C)(C)OC(=O)N[C@@H](Cc1ccccc1)c1nnc(S(=O)(=O)Cc2cccc(F)c2)o1 | 7 | nt | 0 | nt | -3 | 12
CCC(=O)c1ccc(OCC(=O)Nc2cccc(S(=O)(=O)N3CCCCCC3)c2)cc1 | nt | 13* | nt | -12 | nt | nt
Cc1ccccc1NC(=S)N=Nc1c(O)n(C)c2ccc(S(=O)(=O)N3CCOCC3)cc12 | -3 | -3 | 13 | 4 | -4 | 41*
Cc1nn(-c2ccccc2)c(N)c1C1(O)C(=O)N(C(C)C)c2ccccc21 (configuration not stated) | -6 | -1 | 8 | -4 | 0 | 5
CN(C(=O)c1ccccc1-c1ccccc1C(=O)O)c1ccccc1 | -1 | 0 | 2 | -5 | 0 | -2
Cc1ccccc1N=Nc1ccc(O)c2ncccc12 | 66* | -2 | 7 | 20 | -1 | 1
COc1cccc2c1C(=O)c1c(O)c3c(c(O)c1C2=O)CC(O)(C(C)=O)CC3OC1CC(O)C(O)C(C)O1 (configuration not stated) | nt | 66* | nt | 7 | nt | nt
O=c1cc(-c2ccccc2Cl)oc2ccc([N+](=O)[O-])c(O)c12 | 11 | -2 | 0 | -14 | 2 | 2
COc1ccc2[nH]c(=O)c(CN(Cc3nnnn3Cc3ccco3)C3CCCCC3)cc2c1 | -3 | 0 | -3 | -5 | 0 | 13
O=C(O)C1Nc2c(O)cccc2C2C=CCC12 (configuration not stated) | nt | 15* | 31 | -4 | 1 | nt
